Measured values taken from PubChem BioAssay (NCATS).
Where “and” joins values, the source holds several entries; their conditions need not be identical. Equal values may be shown once. Results filed as inconclusive are left out. Entries that show only a call come without a potency. Where a structure was tested more than once in an assay, its records may differ in their call. A number with no mark means an inactive call. Calls of active or inactive are those of the source. The call rests on the fitted dose curve; in most records, active means well fitted curve in the direction sought with a large enough effect; inconclusive means small, poorly fitted or top-dose-only effect, or another doubt; inactive means no such curve, though single readings can be large; an effect the other way counts as inactive or inconclusive.

Key:
MCC-13 = assay: qHTS assay to identify novel small-molecules to repurpose for Merkel cell carcinoma treatment (AID 1296009); conditions: MCC and control cell lines, CellTiter-Glo viability, 72 h; series mostly up to 46 µM; further: nearly all actives have a fitted effect of over 60% in size; further: potency means the concentration at half of the fitted maximal effect
In short: (§1)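 Viability readout: ATP luminescence (CellTiter-Glo) after 72 hr drug exposure at 37 degree celsius. Dose-response format was 8 points for NPC and 11 points for MIPE; data normalized to in-plate controls.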

MCC-26 = assay: as above; conditions: MCC and control cell lines, CellTiter-Glo viability, 72 h; series mostly up to 46 µM
In short: as §1

MKL-1 = assay: as above; conditions: MCC and control cell lines, CellTiter-Glo viability, 72 h; series mostly up to 46 µM
In short: as §1

MKL-2 = assay: as above; conditions: MCC and control cell lines, CellTiter-Glo viability, 72 h; series mostly up to 46 µM
In short: as §1

NIH3T3 = assay: as above; conditions: MCC and control cell lines, CellTiter-Glo viability, 72 h; at 44.8 µM (top of the series) unless noted
In short: as §1

UISO = assay: as above; conditions: MCC and control cell lines, CellTiter-Glo viability, 72 h; series mostly up to 46 µM
In short: as §1

WaGa = assay: as above; conditions: MCC and control cell lines, CellTiter-Glo viability, 72 h; series mostly up to 46 µM
In short: as §1

C33A = assay: Primary qHTS to identify gynecologic anti-cancer compounds using libraries of approved drugs and bioactive compounds (AID 1345084); conditions: Gynecologic cancer cell panel viability, ATPlite luminescence, 48 h; series mostly up to 57.5 µM; further: nearly all actives have a fitted effect of over 55% in size
In short: (§2)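 Cell viability after 48 h drug treatment, ATPlite luminescence readout; five doses.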

CAOV3 = assay: as above; conditions: Gynecologic cancer cell panel viability, ATPlite luminescence, 48 h; series mostly up to 57.5 µM
In short: as §2

CASKI = assay: as above; conditions: Gynecologic cancer cell panel viability, ATPlite luminescence, 48 h; series mostly up to 57.5 µM
In short: as §2

| Compound | Potency (MCC-13) | Potency (MCC-26) | Potency (MKL-1) | Potency (MKL-2) | outcome (NIH3T3) | Potency (UISO) | Potency (WaGa) | Potency (C33A) | Potency (CAOV3) | Potency (CASKI) | activity change, negative = cytotoxicity (MKL-1) | activity change, negative = cytotoxicity (WaGa) | activity change, negative = cytotoxicity (C33A) | activity change, negative = cytotoxicity (CAOV3) | activity change, negative = cytotoxicity (CASKI) |
| --- | --- | --- | --- | --- | --- | --- | --- | --- | --- | --- | --- | --- | --- | --- | --- |
| Nc1nc(OCc2ccccc2)c2[nH]cnc2n1 | inactive | inactive | inactive | inactive | inactive | inactive | inactive | – | – | – | – | – | – | – | – |
| COCCCOc1ccnc(CS(=O)c2nc3ccccc3[nH]2)c1C (stereo not given) | inactive | inactive | inactive | inactive | inactive | inactive | inactive | inactive | inactive | inactive | – | – | – | – | – |
| Cc1nc(-c2ccc(OCC(C)C)c(C#N)c2)sc1C(=O)O | inactive | inactive | inactive | inactive | inactive | inactive | inactive | inactive | – | – | – | – | – | – | – |
| CC(C)c1ccc2c(c1)c(SC(C)(C)C)c(CC(C)(C)C(=O)O)n2Cc1ccc(Cl)cc1 | inactive | inactive | inactive | inactive | inactive | inactive | inactive | – | – | – | – | – | – | – | – |
| Cc1ncc([N+](=O)[O-])n1CC(C)O (stereo not given) | inactive | inactive | inactive | inactive | inactive | inactive | inactive | inactive | inactive | inactive | – | – | – | – | – |
| O=C(O)CCNC(=O)c1ccc(N=Nc2ccc(O)c(C(=O)O)c2)cc1 | inactive | inactive | inactive | inactive | inactive | inactive | inactive | inactive | inactive | inactive | – | – | – | – | – |
| COc1ccccc1N1CCN(CCN(C(=O)C2CCCCC2)c2ccccn2)CC1 | inactive | inactive | inactive | inactive | inactive | inactive | inactive | inactive | inactive | inactive | – | – | – | – | – |
| c1cnc2cc3c(cc2n1)C1CNCC3C1 | inactive | inactive | inactive | inactive | inactive | inactive | inactive | inactive | inactive | inactive | – | – | – | – | – |
| Cc1cc(Cl)ccc1OCCCC(=O)NO | inactive | inactive | 14.8 µM (active) | – | – | – | – | – | – | – | – | – | – | – | – |
| Cc1ccc(NC(=O)c2ccc(CN3CCN(C)CC3)cc2)cc1Nc1nccc(-c2cccnc2)n1 | inactive | inactive | inactive | inactive | inactive | inactive | inactive | inactive | – | inactive | – | – | – | – | – |
| C[C@H](Cn1cnc2c(N)ncnc21)OCP(=O)(O)O | inactive | inactive | inactive | inactive | inactive | inactive | inactive | – | – | – | – | – | – | – | – |
| Oc1ccc(OCc2ccccc2)cc1 | inactive | inactive | inactive | inactive | inactive | inactive | inactive | inactive | – | inactive | – | – | – | – | – |
| CCN(CCO)CCCC(C)Nc1ccnc2cc(Cl)ccc12 (stereo not given) | inactive | inactive | 3.72 µM (active) | inactive | inactive [at 4.96 µM] | inactive | 2.35 µM (active) | – | – | – | 15.4% [at 4.84 µM] | 15.3% [at 4.84 µM] | 4.86% [at 6.55 µM] and 0.75% [at 6.55 µM] | 21.3% [at 6.55 µM] and 5.51% [at 6.55 µM] | 22.4% [at 6.55 µM] and 10.4% [at 6.55 µM] |
| N[C@@H](Cc1cc(I)c(Oc2cc(I)c(O)c(I)c2)c(I)c1)C(=O)O | inactive | inactive | inactive | inactive | inactive | inactive | inactive | inactive | inactive | inactive | – | – | – | – | – |
| CCC(C)(Oc1ccc(C2(c3ccc(OC(C)(CC)C(=O)O)cc3)CCCCC2)cc1)C(=O)O (stereo not given) | inactive | inactive | inactive | inactive | inactive | inactive | inactive | inactive | inactive | inactive | – | – | – | – | – |
| COc1cc(OC)c(C(=O)CCCN2CCCC2)c(OC)c1 | inactive | inactive | inactive | inactive | inactive | inactive | inactive | inactive | – | inactive | – | – | – | – | – |
| CCOC(=O)C1=C(O)C(=O)N(Cc2ccccc2)C1 | inactive | inactive | inactive | inactive | inactive | inactive | inactive | – | – | – | – | – | – | – | – |
| O=C(CS(=O)Cc1ccco1)NCC=CCOc1cc(CN2CCCCC2)ccn1 (stereo not given) | inactive | inactive | inactive | inactive | inactive | inactive | inactive | – | – | – | – | – | – | – | – |
| CC(C)[C@H](N)C(=O)OCCOCn1cnc2c(=O)[nH]c(N)nc21 | inactive | inactive | inactive | inactive | inactive | inactive | inactive | inactive | inactive | inactive | – | – | – | – | – |
| CCC1=C(C)CN(C(=O)NCCc2ccc(S(=O)(=O)NC(=O)NC3CCC(C)CC3)cc2)C1=O (stereo not given) | inactive | inactive | inactive | inactive | inactive | inactive | inactive | inactive | inactive | inactive | – | – | – | – | – |
| CC1=C(C(=O)O)N2C(=O)[C@@H](NC(=O)[C@H](N)C3=CCC=CC3)[C@H]2SC1 | inactive | inactive | inactive | inactive | inactive | inactive | inactive | inactive | inactive | inactive | – | – | – | – | – |
